Experimental data published in PubChem BioAssay (NCATS).
Records with an inconclusive call do not appear. Active and inactive are the calls of the source. Calls come from the whole dose curve.

Assay: A High-Content qHTS Against Drug Library for the Identification of Small Molecules that Inhibit DYT1 Early Onset Primary Dystonia-Associated Cell Pathology (AID 1645839)
Settings: HEK293 Flp-In EGFP-delE TorsinA, punctate imaging, 48 h; series mostly up to 46.1 µM; % pathology change, negative = correction: at the top concentration
Excerpt: Nicole Calakos M.D., Ph.D.
Duke University School of Medicine, Durham, NC
In DYT1 dystonia due to delGAG in the TOR1A gene, there is a robust and widely replicated finding of TorsinA protein mislocalization caused when the mutant protein is in excess of the wildtype protein (1-7). Stable HEK293 cell lines were created that replicate this phenomenon. Inducible expression of an EGFP-hu delE TorsinA encoding cDNA causes pronounced punctate cellular distribution. […] This phenotypic difference in EGFP-huTorsinA fusion protein distribution serves as an indicator of cell pathology. […] RNAi screen results with the assay were validated in DYT1 patient cell phenotypes, intersected with a known dystonia gene, and led to discovery of new human genetic dystonia associations.
The bioassay described herein is a high-content image screen with two readouts. The "%pathology" readout is the primary qHTS data channel, while the "cellcount" is the counterscreen qHTS channel. Desired active compounds are those that show inhibition in %pathology channel but no activity or minimal toxicity in cellcount readout.
1. Kustedjo, K., Bracey, M.H., and Cravatt, B.F. (2000). […] J. Biol. Chem. 275, 27933 - 27939.
2. Bragg, D.C., Kaufman, C.A., Kock, N., and Breakefield, X.O. (2004). Inhibition of N-linked glycosylation prevents inclusion formation by the dystonia-related mutant form of torsinA. Mol. Cell. Neurosci. 27, 417 - 426.
3. Gonzalez-Alegre, P., and Paulson, H.L. (2004). Aberrant Cellular Behavior of Mutant TorsinA Implicates Nuclear Envelope Dysfunction in DYT1 Dystonia. J. Neurosci. 24, 2593 - 2601.
4. Goodchild, R.E., and Dauer, W.T. (2004). Mislocalization to the nuclear envelope: an effect of the dystonia-causing torsinA mutation. Proc. Natl. Acad. Sci. U. S. A. 101, 847 - 852.
5. Kock, N., Allchorne, A.J., Sena-Esteves, M., Woolf, C.J., and Breakefield, X.O. (2006). RNAi blocks DYT1 mutant torsinA inclusions in neurons. Neurosci. Lett. 395, 201 - 205.
6. Hewett, J.W., Nery, F.C., Niland, B., Ge, P., Tan, P., Hadwiger, P., Tannous, B.A., Sah, D.W.Y., and Breakefield, X.O. (2008). siRNA knock-down of mutant torsinA restores processing through secretory pathway in DYT1 dystonia cells. Hum. Mol. Genet. 17, 1436 - 1445.
7. Calakos, N., Patel, V.D., Gottron, M., Wang, G., Tran-Viet, K.N., Brewington, D., Beyer, J.L., Steffens, D.C., Krishnan, R.R., and Zuchner, S. (2010). Functional evidence implicating a novel TOR1A mutation in idiopathic, late-onset focal dystonia. J. Med. Genet. 47, 646 - 650.
8. Rittiner* JE, Caffall* ZF, Hernandez-Martinez R, Sanderson SM, Pearson JL, Tsukayama KK, Liu AY, Xiao C, Tracy S, Shipman MK, Hickey P, Johnson J, Scott B, Stacy M, Saunders-Pullman R, Bressman S, Simonyan K, Sharma N, Ozelius LJ, Cirulli ET, Calakos N. Functional Genomic Analyses of Mendelian and Sporadic Disease Identify Impaired eIF2alpha Signaling as a Generalizable Mechanism for Dystonia. Neuron. 2016 Dec 21;92(6):1238-1251. doi: 10.1016/j.neuron.2016.11.012. Epub 2016 Dec 8. PMID: 27939583; PMCID: PMC5320521.
High-content, High-throughput Drug Screening Assay
The TorsinA mislocalization assay was modified from the previously published assay to accommodate compound testing in 1536 well format.1 Briefly, Flp-In T-REx 293 cells from Invitrogen in which a single copy of a cDNA is recombined into a specific genomic locus was used to create tetracycline-inducible expression of cDNA encoding either EGFP-hTOR1A (WT) or EGFP-delE hTOR1A (DYT1). WT and DYT1 cells were diluted to a concentration of 2 x 10^5 cells/mL in reduced serum media (DMEM High Glucose containing 1% tetracycline-tested FBS, 2 mM L-Glutamine, and 1% Penicillin/Streptomycin). 4 µl of WT cells and 4 µl of DTY1 cells were added to column 1 and columns 2-48, respectively, of a poly-D-lysine-coated, low base, black, clear bottom 1536 well plate (Corning, Corning, NY) using the BioRAPTR FRD Microfluidic Workstation (Beckman Coulter, Indianapolis, IN). The final cell number was 800 cells/well. […]

Structure (SMILES)	% pathology change, negative = correction
COC(=O)c1cc(Cl)c(NC(C)=O)cc1OC	-3.58% (inactive)
C[C@H](N)C(=O)N[C@@H](C)C(=O)NC1[C@H]2CN(c3nc4c(cc3F)c(=O)c(C(=O)O)cn4-c3ccc(F)cc3F)C[C@@H]12 (stereo not given in full)	-10.8% (inactive)
CCCCCC1Nc2cc(C(F)(F)F)c(S(N)(=O)=O)cc2S(=O)(=O)N1 (stereo not given)	-5.24% (inactive)
[O-][n+]1cccc(/C(Cl)=N/OC[C@@H](O)CN2CCCCC2)c1	-7.94% (inactive)
O=S(=O)(O)c1ccc2nc(-c3ccccc3)[nH]c2c1	16.5% (inactive)
O=C(O)c1ccc(OCCN2CCCCC2)cc1	11.1% (inactive)
Cc1nc([N+](=O)[O-])cn1-c1ccc([N+](=O)[O-])cc1	14% (inactive)
CN(C)CCCOC1(Cc2ccccc2)CCCCCC1	-5.14% (inactive)
CC(C)(C)c1cc(C=O)cc(C(C)(C)C)c1O	5.81% (inactive)
COc1ccc2c(c1)c(CC(=O)OC/C=C(\C)CC/C=C(\C)CCC=C(C)C)c(C)n2C(=O)c1ccc(Cl)cc1	4.9% (inactive)
OCCc1ccccc1	6.01% (inactive)
OCc1cccnc1	8.26% (inactive)
C[C@H]1C[C@@H]2[C@H]([C@@H](O)C[C@@]3(C)[C@H]2CC[C@]3(O)C(=O)CO)[C@@]2(C)C=CC(=O)C=C12	0.402% (inactive)
COCCc1ccc(OCC2CO2)cc1 (stereo not given)	2.23% (inactive)
NC(=O)COCCN1CCN(C(c2ccccc2)c2ccc(Cl)cc2)CC1 (stereo not given)	-0.135% (inactive)
Cc1nc(C2CCCCC2)c(-c2ccc(S(N)(=O)=O)c(F)c2)o1	-17.3% (inactive)
CC(=O)N[C@@H](CCC(N)=O)C(=O)O	8.48% (inactive)
CO[C@@]1(NC(=O)CSC[C@@H](N)C(=O)O)C(=O)N2C(C(=O)O)=C(CSc3nnnn3C)CS[C@@H]21	19% (inactive)
O=C(O)[C@H](O)[C@@H](O)[C@H](O[C@@H]1O[C@H](CO)[C@H](O)[C@H](O)[C@H]1O)[C@H](O)CO	3.53% (inactive)
C/C(=N/NC(=O)c1ccncc1)C(=O)O	5.51% (inactive)

Structure (SMILES)	% pathology change, negative = correction
CC1(C)O[C@@H]2C[C@H]3[C@@H]4C[C@H](F)C5=CC(=O)C=C[C@]5(C)[C@@]4(F)[C@@H](O)C[C@]3(C)[C@]2(C(=O)CO)O1	11.2% (inactive)
Cc1cc(CCCOc2c(C)cc(-c3noc(C(F)(F)F)n3)cc2C)on1	-27% (inactive)
COC(=O)c1cc(S(N)(=O)=O)ccc1OC	4.62% (inactive)
N[C@@H](Cc1cc(I)c(O)c(I)c1)C(=O)O	11.1% (inactive)
CCOC(=O)C(=O)c1csc(NC=O)n1	15.1% (inactive)
Nc1c(NC/C=C\COc2cc(CN3CCCCC3)ccn2)c(=O)c1=O	0.275% [at 19.1 µM] (inactive)
CC(NC(CCc1ccccc1)C(=O)O)C(=O)N1C(=O)N(C)CC1C(=O)O (stereo not given)	9.44% (inactive)
C[C@@]12CCC[C@H]1[C@@H]1CC[C@H]3C[C@@H](O)CC[C@]3(C)[C@H]1CC2	-21% (inactive)
CC(=O)CC/C=C(\C)CC/C=C(\C)CC/C=C(\C)CCC=C(C)C	5.68% (inactive)
CN1C(CSCC(F)(F)F)Nc2cc(Cl)c(S(N)(=O)=O)cc2S1(=O)=O (stereo not given)	-26.9% (inactive)
CCCC(=O)O[C@]1(C(=O)CC)CC[C@H]2[C@@H]3CCC4=CC(=O)CC[C@]4(C)[C@H]3[C@@H](O)C[C@@]21C	13.8% (inactive)
O=P(O)(O)OCC(O)CO (stereo not given)	19.2% (inactive)
CN1[C@@H]2CC[C@H]1CC(NC(=O)n1c(=O)[nH]c3ccccc31)C2 (stereo not given in full)	0.753% (inactive)
O=C1CC2(CCCC2)CC(=O)N1CCNCC1COc2ccccc2O1 (stereo not given)	0.349% (inactive)
Nc1c(I)cc(I)c(C(=O)N(CCC(=O)O)c2ccccc2)c1I	-5.05% (inactive)
O=C(NO)c1ccccc1	14.7% [at 91.7 µM] (inactive)
O=C(O)CCC(=O)OC[C@@H](NC(=O)C(Cl)Cl)[C@H](O)c1ccc([N+](=O)[O-])cc1	1.17% (inactive)
CNC(=O)c1c(I)c(NC(C)=O)c(I)c(C(=O)O)c1I	-1.61% (inactive)
COCCc1ccccn1	2.52% (inactive)
CC(C)C[C@H](NC(=O)CNC(=O)[C@H](Cc1ccc(O)cc1)NC(=O)[C@H](CO)NC(=O)[C@H](Cc1c[nH]c2ccccc12)NC(=O)[C@H](Cc1cnc[nH]1)NC(=O)[C@@H]1CCC(=O)N1)C(=O)N[C@@H](CCCN=C(N)N)C(=O)N1CCC[C@H]1C(=O)NCC(N)=O (stereo in doubt)	1.63% (inactive)
